Sampled rows, rich in hits. Any-hit rate of the full collection: about 2.4%.
BRCT PPI green = blocks human BRCA1 BRCT binding to phosphopeptide, green readout; BRCA1 BRCT-phosphopeptide binding, green fluorescence polarization; Potency, µM (top dose mostly 76.9 µM), inactives show top-dose activity change, negative = inhibition, most hits filed as inhibitors; 75,000 compounds, 0.05% hits; AID 875;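 note: potency is the fitted concentration of half-maximal effect; plate controls were peptide without protein for full effect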
Target sequence (P38398 whole entry, looked up): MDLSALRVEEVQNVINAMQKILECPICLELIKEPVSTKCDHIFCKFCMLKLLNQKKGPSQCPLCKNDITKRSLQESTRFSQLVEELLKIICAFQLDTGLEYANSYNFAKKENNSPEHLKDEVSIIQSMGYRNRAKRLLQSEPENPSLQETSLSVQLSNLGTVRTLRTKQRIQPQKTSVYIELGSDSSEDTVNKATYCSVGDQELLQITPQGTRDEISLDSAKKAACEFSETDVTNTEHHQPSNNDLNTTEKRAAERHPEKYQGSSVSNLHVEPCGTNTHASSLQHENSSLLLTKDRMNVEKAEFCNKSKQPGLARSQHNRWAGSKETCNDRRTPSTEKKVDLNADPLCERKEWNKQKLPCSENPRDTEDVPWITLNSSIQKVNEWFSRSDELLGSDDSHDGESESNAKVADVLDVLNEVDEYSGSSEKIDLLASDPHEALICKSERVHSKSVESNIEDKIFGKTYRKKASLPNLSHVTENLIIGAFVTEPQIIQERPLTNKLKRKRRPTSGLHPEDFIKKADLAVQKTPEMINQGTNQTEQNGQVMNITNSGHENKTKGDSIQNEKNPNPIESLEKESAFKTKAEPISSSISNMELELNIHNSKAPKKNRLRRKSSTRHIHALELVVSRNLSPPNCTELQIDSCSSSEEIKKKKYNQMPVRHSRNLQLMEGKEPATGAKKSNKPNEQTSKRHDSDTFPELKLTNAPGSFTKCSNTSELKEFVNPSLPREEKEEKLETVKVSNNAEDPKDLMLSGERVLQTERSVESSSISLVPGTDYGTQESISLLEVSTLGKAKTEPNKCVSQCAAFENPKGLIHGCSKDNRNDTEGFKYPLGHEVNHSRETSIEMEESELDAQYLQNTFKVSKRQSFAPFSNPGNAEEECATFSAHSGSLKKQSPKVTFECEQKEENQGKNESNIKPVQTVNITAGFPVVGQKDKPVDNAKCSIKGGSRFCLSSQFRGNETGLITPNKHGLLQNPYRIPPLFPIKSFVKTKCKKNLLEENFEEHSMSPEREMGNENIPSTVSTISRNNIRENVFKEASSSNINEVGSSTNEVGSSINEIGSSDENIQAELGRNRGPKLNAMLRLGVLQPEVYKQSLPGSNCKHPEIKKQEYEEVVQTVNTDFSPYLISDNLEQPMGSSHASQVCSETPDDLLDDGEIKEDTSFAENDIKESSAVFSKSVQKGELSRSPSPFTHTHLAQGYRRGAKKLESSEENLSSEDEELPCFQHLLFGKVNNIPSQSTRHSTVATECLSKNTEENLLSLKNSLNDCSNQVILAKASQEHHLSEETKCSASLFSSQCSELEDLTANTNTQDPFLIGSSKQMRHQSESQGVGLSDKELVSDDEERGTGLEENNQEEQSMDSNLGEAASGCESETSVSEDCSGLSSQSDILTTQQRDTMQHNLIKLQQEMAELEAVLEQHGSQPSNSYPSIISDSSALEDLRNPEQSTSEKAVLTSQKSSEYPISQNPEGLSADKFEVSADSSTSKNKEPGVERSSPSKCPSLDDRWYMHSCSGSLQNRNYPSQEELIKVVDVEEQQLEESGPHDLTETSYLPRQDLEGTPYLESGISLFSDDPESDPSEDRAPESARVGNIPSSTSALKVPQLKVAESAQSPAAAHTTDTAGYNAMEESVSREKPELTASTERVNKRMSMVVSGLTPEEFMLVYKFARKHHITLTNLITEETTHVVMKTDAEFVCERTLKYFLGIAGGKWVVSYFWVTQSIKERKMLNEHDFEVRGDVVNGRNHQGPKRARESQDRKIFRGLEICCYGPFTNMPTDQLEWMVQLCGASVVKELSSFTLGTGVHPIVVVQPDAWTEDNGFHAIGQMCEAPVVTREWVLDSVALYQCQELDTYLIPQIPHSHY
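Compounds were incubated for 12 min at room temperature with a complex of 100 nM fluorescein-tagged pBACH1 decapeptide and 250 nM His-tagged BRCT protein. Buffer was phosphate pH 7.3 with EDTA, DTT and Tween 20. Disruption of binding lowers the polarization signal.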
TsaE inh = YjeE (TsaE) inhibition, E. coli. P0AF67. purified YjeE enzyme, qHTS inhibition assay. Potency, µM. 71,000 compounds, 0.05% hits
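Fluorescence polarization of a BODIPY Texas Red–ADP probe (2 uM) bound to purified YjeE (10 uM) was read after 15 min room-temperature incubation with compounds. Loss of polarization marks inhibitors; ADP serves as titrated control.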
BRCT PPI red = inhibitors of human BRCA1 BRCT-phosphoprotein interaction (red fluorophore); P38398; BRCT-phosphopeptide binding, red fluorescence polarization; Potency, µM (doses to about 76.9 µM), for inactives: at the top dose activity change, negative = inhibition, usual class: inhibitors; 75,000 compounds, 0.03% hits; note: % is set by controls: 0 for no effect and ±100 for the full control effect
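Fluorescence polarization: 100 nM His-tagged BRCA1 BRCT with 100 nM TAMRA-labelled phospho-BACH1 decapeptide, phosphate buffer pH 7.3 with 150 mM NaCl, DTT, 0.01% Tween 20; 12 min RT. Binding inhibition seen as FP decrease.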
Tau filament bind = binders of human tau filaments. Potency, µM (top dose mostly 57.1 µM), inactives show at the highest dose activity change, negative = inhibition. recombinant tau filaments, thioflavin S fluorescence, 15 h; filaments grown with octadecylsulfate alongside compound. P10636. AID 596. 71,000 compounds, 2% hits;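 note: potency is the fitted concentration of half-maximal effect; % is set by controls: 0 for no effect and ±100 for the full control effect; actives lower thioflavin S fluorescence by blocking filaments or displacing dye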
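Recombinant tau protein (human, 1 uM final) plus 30 uM ODS in HEPES pH 7.4 with NaCl, DTT and thioflavine S. Compound present from the start; fluorescence at 510 nm after 15 h, 37 C.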
Hsp90 Hop PPI = changes Hsp90-Hop TPR2A binding signal, up or down. AlphaScreen TPR2A-His6 binding biotin-Hsp90 C-terminal peptide. Potency, µM (highest dose often 57 µM), for the others: at the top dose activity change, negative = inhibition. 71,000 compounds, 0.44% hits. AID 595; active = well fitted curve in either direction with a large enough effect; inconclusive = small, poorly fitted or top-dose-only effect, or another doubt; note: potency is the fitted concentration of half-maximal effect; % is set by controls: 0 for no effect and ±100 for the full control effect
DNA Pol III inh = DNA polymerase III holoenzyme inhibition; reconstituted DNA polymerase III holoenzyme replication, biochemical; Potency, µM (top dose mostly 57.1 µM), without a hit: top-dose activity change, negative = inhibition; 71,000 compounds, 0.25% hits; AID 603; note: potency is the fitted concentration of half-maximal effect; % is set by controls: 0 for no effect and ±100 for the full control effect
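Reconstituted *E. coli* holoenzyme (0.35 nM Pol III, 1 nM beta, 154 nM SSB, 2 nM primase) was preincubated with compound for 15 min at RT. Synthesis on 1.4 nM ssM13Gori ran 35 min, then was stopped with PicoGreen/EDTA and read as dsDNA fluorescence.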
* hit, by the source's call; i = inactive; ? = inconclusive; / = no result shown; ! = not active in a repeat; [ ] = dose if it differs, or a comment. Unless noted, calls come from the whole dose curve; as a rule, active = well fitted curve in the direction sought with a large enough effect; inconclusive = small, poorly fitted or top-dose-only effect, or another doubt; inactive = no such curve, though single readings can be large; an effect the other way counts as inactive or inconclusive.

SMILES | BRCT PPI green | TsaE inh | BRCT PPI red | Tau filament bind | Hsp90 Hop PPI | DNA Pol III inh
CCCCC(C=O)CC (configuration not stated) | -3% | i | 0% | -10% | 0% | 0%
CC[C@@H](c1ccccc1)n1c(=O)n2n(c1=O)[C@H]1[C@H](O)[C@H]3O[C@@H]3/C(=N/OC[C@@H](O)COCc3ccco3)[C@@H]1CC2 | -1%[15.4 µM] | / | 0%[15.4 µM] | / | / | /
CC(=O)OC(C)(C)N=Nc1ccc(Br)cc1 | / | i | / | -7%[11.4 µM] | ? | -4%[11.4 µM]
O=C1C(C=NCCCn2ccnc2)=C(O)c2ccccc21 | -2% | i | 1% | -25%[11.4 µM] | 3.2µM* | -3%[11.4 µM]
O=C(O)CCCNc1cc(N2CCC3(CC2)OCCO3)c2noc3c2c1C(=O)c1ccccc1-3 | -15% | i | ? | 16µM* | 3.2µM* | 3.2µM*
CCOC(=O)c1c(C)[nH]c(C(=O)CN2CCOCC2)c1C | -1% | i | 1% | 8% | -1% | -2%
CCN1c2ccccc2NC2N=C(OC)C(c3ccccc3)C21 (configuration not stated) | -1% | i | 0% | 32µM* | -20% | 0%
Oc1c(CN2CCc3ccccc3C2)cc(Cl)c2cccnc12 | -1% | i | 0% | 92% | -20%[2.3 µM] | -6%
Nc1ccc2c(c1)C(=O)c1ccccc1C2=O | -5% | i | 0% | 1.6µM* | -9% | -13%
FC(F)(F)c1cc(CN2CC3(CCNCC3)C2)cc(C(F)(F)F)c1 | -5% | i | 1% | 13µM* | -2% | -4%
Nc1nc2c(nc(Br)n2[C@@H]2O[C@H]3COP(=O)(O)O[C@@H]3[C@H]2O)c(=O)[nH]1 | -3% | i | -2% | 7% | -9% | -7%
Cc1cccc(-c2noc(CCc3ccccc3)n2)c1 | -2% | i | -1% | -1% | 32µM* | -3%
Nc1nc(N)c(CCCCc2ccccc2)c(N)n1 | -1%[15.4 µM] | i | 0%[15.4 µM] | 1%[11.4 µM] | -2%[11 µM] | -8%[11.4 µM]
COCCCn1c(=N)c(C(=O)NCc2ccc3c(c2)OCO3)cc2c(=O)n3ccccc3nc21 | -1% | i | 1% | 10µM* | -19% | -21%
O=C1/C(=C/c2ccccc2)[C@@H](NC2CCCCC2)c2ccccc21 | -1%[15.4 µM] | i | -2%[15.4 µM] | -3%[11.4 µM] | 0%[11 µM] | -12%[11.4 µM]
O=C(Nc1cccc(C(=O)N2CCOCC2)c1)c1cncc(Br)c1 | 1% | i | 0% | -18% | -3% | -2%
Cc1nc(N)sc1-c1csc(Nc2ccccn2)n1 | 0% | i | 0% | 25µM* | -25% | -3%
Cc1ccc2[nH]c(-c3cccc(N)c3)cc2c1 | -6% | i | 1% | 10µM* | -28% | 2%
O=c1cnnc(SCCc2ccccc2)[nH]1 | 0% | i | 1% | 7.9µM* | -19% | -7%
Nc1c2ccccc2nc2ccccc12 (tested in a mixture with another compound) | 0%[3.08 µM] | / | 0% | / | / | /
O=C(Nc1cccs1)Nc1ccccc1Cl | 3% | i | 0% | 25µM* | -11% | -6%
CCOC(=O)C1=C(C)NC(=O)NC1c1ccc(OC(C)C(=O)O)c(OC)c1 (configuration not stated) | 0% | i | -8% | 6% | 13µM* | -8%
COc1cc2cc[n+]3cc4c(OC)c(OC)ccc4cc3c2cc1OC | -2%[3.08 µM] | / | 2% | / | / | /
COc1cccc(Cn2c(=O)c(-c3ccc(F)c(F)c3)nc3cncnc32)c1 | 1% | i | 1% | 10µM* | -12% | -10%
Oc1c(C(Nc2ccccn2)c2ccccn2)ccc2cccnc12 (configuration not stated) | 1% | i | 0% | -18% | 3.2µM* | -7%
SMILES | BRCT PPI green | TsaE inh | BRCT PPI red | Tau filament bind | Hsp90 Hop PPI | DNA Pol III inh
Cc1onc(-c2ccccc2Cl)c1C(=O)Nc1ccc(-n2nncc2C(C)(C)C)cc1 | -1% | i | 0% | 25µM* | -3% | -1%
O=c1c(-c2cccs2)nc2cncnc2n1Cc1ccc(F)cc1 | 0% | i | -2% | 25% | -2% | -8%
O=[N+]([O-])/C=C\c1cc2ccccc2[nH]1 | -3%[15.4 µM] | i | 1%[15.4 µM] | -9%[11.4 µM] | -3%[11 µM] | 13%[11.4 µM]
CCOC(=O)c1nnc2cc(-c3ccc(Br)cc3)nn2c1C | -3% | i | -1% | 10µM* | -6% | -5%
COc1ccc(NC(=O)Nc2ccc(N(C)C)cc2)cc1 | 3% | i | 0% | 16µM* | -21% | 0%
O=C(O)CC1(CC(=O)O)Nc2ccccc2SC1=O | 2%[15.4 µM] | i | -3%[15.4 µM] | 7%[11.4 µM] | -3%[11 µM] | -9%[11.4 µM]
CCOC(=O)N1CCC(Nc2c(Nc3ccc(C)c(C)c3)c(=O)c2=O)CC1 | 1% | i | 0% | 20µM* | -8% | -2%
COc1ccc(Nc2nc(-c3sc(N)nc3C)cs2)cc1 | 2% | i | 0% | 13µM* | ? | -6%
CCOC(=O)N1CCN(c2cc3[nH]c(=S)[nH]c3cc2F)CC1 | -6% | i | -2% | -10% | -4% | 3%
O=C(COC(=O)c1ccccn1)Nc1ccccc1Cl | 1% | i | -2% | -9% | -29% | -3%
O[C@@H](c1cc(-c2ccccc2)nc2c1ccc1ccccc12)[C@@H]1CCCCN1 | -2%[15.4 µM] | i | -2%[15.4 µM] | -11%[11.4 µM] | ? | -8%[11.4 µM]
COc1cccc(Nc2ncc3nc(-c4ccccc4)c(=O)n(C[C@H]4CCCO4)c3n2)c1 | 3% | i | -1% | 440% | 13µM* | 6%
CCOC(=O)c1nnc2cc(-c3ccccc3)nn2c1C | -1% | i | 3% | 16µM* | 2% | -1%
Oc1ccc(CNc2ccc(F)cc2)c2cccnc12 | -1% | i | 0% | -18% | 7.9µM* | -3%
N=C(N)SCCN1CCCCC1 | -2%[15.4 µM] | i | -1%[15.4 µM] | 4%[11.4 µM] | 0%[11 µM] | -1%[11.4 µM]
COC(=O)c1ccccc1NC(=O)CNc1cc(Cl)ccc1N1CCOCC1 | -1% | i | -1% | 16µM* | ? | -3%
FC(F)(F)c1cc(-c2ccco2)nc(NCc2cccnc2)n1 | 9% | i | -1% | 20µM* | -9% | -15%
COc1cc(N=Nc2cccc(S(N)(=O)=O)c2)c2ccccc2c1N | 12%[15.4 µM] | i | 0%[15.4 µM] | 1.6µM* | ? | -3%[11.4 µM]
O=c1c(-c2ccc(F)cc2)nc2cnc(Oc3ccccc3)nc2n1C[C@H]1CCCO1 | -4% | i | -3% | 20µM* | 14% | -1%
c1ccc(-c2cc(-c3nc(-c4cccnc4)no3)c3ccccc3n2)cc1 | 2% | i | -1% | 4µM* | -2% | -1%
Clc1ccc(Cl)c(Cl)c1Cl | 1% | i | -1% | -2% | 0% | 4%
NC(=O)CSc1nnc(-c2cc3ccccc3o2)n1Cc1ccccc1 | -4% | i | -2% | 224% | -7% | -5%
OCc1ccncc1.OCc1ccncc1.[Cl][Pt]([Cl])([Cl])[Cl] | -3%[15.4 µM] | i | -1%[15.4 µM] | 4%[11.4 µM] | 0%[11 µM] | -6%[11.4 µM]
CC(C)(O)C(=O)O | 0% | i | 1% | 14% | ? | -12%

Screens: PubChem BioAssay, National Center for Advancing Translational Sciences (NCATS)
